Sampled rows, rich in hits. Any-hit rate of the full collection: about 27%.
CYP2C19 activ: cytochrome P450 2C19 (human) activation | recombinant CYP2C19, luciferin-H EGE luminescence; stronger effect = higher value; 0 = fully inhibited enzyme, 1 = untreated enzyme | activation factor at 5 µM | 96,000 tested, under 10 active | AID 1025;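 active = activation factor of at least 2 at 5 µM in the primary screen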;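 note: 0 = wells with 2.5 mM tranylcypromine and 1 = vehicle-only wells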
CYP2C9 inhib: inhibitors of human CYP2C9; CYP2C9 Supersomes, luciferin-H conversion, luminescence; inhibition, % at 5 µM; 96,000 tested, 20% active;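 active = blocking of liver enzyme CYP2C9 beyond about 50% at 5 µM, limit read from the data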
CYP2C19 inh: blocks human cytochrome P450 2C19 | P33261 | CYP2C19 Supersomes, luciferin-H EGE luminescence, 30 min | inhibition, % at 5 µM | 96,000 tested, 21% active | AID 778;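 active = CYP2C19 inhibition above a set limit at 5 µM in the primary screen, cut at about 50% in these data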;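 note: plate controls were negative control wells for no effect and 2.5 mM tranylcypromine positive control for full effect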
CYP2C9 activ: CYP2C9 (human) activation; recombinant CYP2C9, luciferin-H conversion, luminescence; stronger effect = higher value; factor 1 = untreated enzyme, 0 = blocked; 96,000 tested, 1.4% active; P11712; activation factor at 5 µM;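 active = activation factor of 2 or more for CYP2C9 at a 5 µM dose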;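 note: 0 = sulfaphenazole-blocked wells and 1 = vehicle-only wells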
EphB4 antag: antagonists of human EphB4-ephrin-B2 interaction; EphB4 LBD / TNYL-RAW-Alexa532 peptide, fluorescence polarization; inhibition, % at 7 µM; 97,000 tested, 0.15% active; AID 720;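 active = inhibition above the screen-wide mean inhibition plus 3 SD, cut at about 15% in these data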;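 note: 0% = DMSO wells and 100% = excess unlabeled TNYL-RAW peptide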
An asterisk follows results filed as active; / = no result given.

SMILES | CYP2C19 activ | CYP2C9 inhib | CYP2C19 inh | CYP2C9 activ | EphB4 antag
COC(=O)c1ccc(C)c(NC(=O)Cn2cnc3ccccc3c2=O)c1 | 0.2 | 98.9* | 82.4* | 0 | -9.7
N#Cc1ccccc1Sc1ccccc1C(=O)Nc1ccccc1 | 0.5 | 49.5 | 51.7* | 0.5 | -14.5
O=C(CC(c1ccccc1)c1ccccc1)Nc1ccc(Cl)cn1 | 0.9 | 0.3 | 10.6 | 1 | 6.9
COC(=O)c1cc(-c2c[nH]c3ccccc23)n[nH]1 | 0.1 | 83.6* | 85.4* | 0.2 | 1.3
COc1ccc(NC(=O)CSc2nc3ncccc3[nH]2)cc1OC | 0.9 | 40.6 | 8.1 | 0.6 | 0.4
COc1ccc(OC)c(S(=O)(=O)NCc2cccnc2)c1 | 0.9 | -29.6 | 12.8 | 1.3 | 0.8
CC1(C)Cc2c(C#N)c(NC3CCCCC3)nc(-c3ccco3)c2CO1 | 0.9 | 60.3* | 6.1 | 0.4 | /
Cc1cccc(OCCC(=O)OCC(=O)N2CCc3ccccc32)c1 | 0.5 | -45.3 | 52.9* | 1.5 | 5.5
CC(C)C[C@H](NC(=O)OC(C)(C)C)c1nnc(SCC(=O)Nc2ccc(Br)cc2)o1 | 0.3 | 23.5 | 65.0* | 0.8 | 3.7
COc1ccc(-n2cnc3ccccc32)cc1 | 0.4 | 58.7* | 61.2* | 0.4 | 1.2
COc1ccc(S(=O)(=O)Cc2ccc(C(=O)N3CCN(c4ccccc4F)CC3)o2)cc1 | 0.5 | 88.7* | 49.2 | 0.1 | -2.1
CCOC(=O)COn1c(=O)c[n+]([O-])c2ccccc21 | 0.9 | 4.1 | 11.8 | 1 | -2.7
COc1cccc(-c2nc(Cc3ccc(OC)c(OC)c3)no2)c1 | 0.4 | 16.9 | 57.5* | 0.8 | -0.9
COc1ccc(-c2nc(-c3ccccc3)c(-c3cccs3)[nH]2)cc1OC | 0.9 | 37.3 | 6.1 | 0.6 | 5.8
Cn1c(SCC(=O)c2ccccc2)nc2cccnc21 | 0.3 | 43.4 | 72.5* | 0.6 | -1.8
COc1ccc(CNC(=O)c2cc3c(s2)CS(=O)C3)cc1 (stereo not given) | 0.3 | 53.6* | 70.6* | 0.5 | 0.1
Cc1ccc(-n2nnnc2-c2cnn(-c3ccc(F)cc3)c2C(F)(F)F)cc1 | / | / | / | / | 9.7
Oc1c(CN2CCN(c3ccccn3)CC2)cc(Cl)c2cccnc12 | 1 | -4.4 | -0.9 | 1 | /
CC(C)C[C@H](NS(=O)(=O)c1ccc(Br)cc1)C(=O)O | 1.1 | 10.1 | -14.4 | 0.9 | -2.7
Cc1nn(Cc2ccc(Cl)c(Cl)c2)c(C)c1NC(=O)c1sc2ccccc2c1Cl | 0.3 | 86.7* | 69.7* | 0.1 | 3.0
COc1ccc(S(=O)(=O)N2CCN(CC(=O)Nc3cc(OC)cc(OC)c3)CC2)cc1 | 0.8 | -21.0 | 15.1 | 1.2 | 4.4
CCOC(=O)c1c(C)nc(-c2ccccc2)nc1N | 0.2 | 67.0* | 81.5* | 0.3 | -2.9
CCCC(=O)c1ccc(N2CCN(S(=O)(=O)c3ccc(C)cc3)CC2)c(F)c1 | 1 | 17.8 | 4.9 | 0.8 | -0.9
O=C1N(CC(=O)N2CCc3ccccc32)CCN1Cc1ccccc1Cl | 0.7 | -203.5 | 25.4 | 3* | -1.5
Cc1cc(NC(=O)c2ccc(NC(=O)CC(C)C)cc2)no1 | 0.9 | 22.3 | 11.8 | 0.8 | -1.2
SMILES | CYP2C19 activ | CYP2C9 inhib | CYP2C19 inh | CYP2C9 activ | EphB4 antag
CCOC(=O)C(C)Oc1c(Br)cc(C2NC(=O)NC(C)=C2C(C)=O)cc1OCC (stereo not given) | 0.4 | 55.1* | 57.9* | 0.4 | 1.5
CCn1c(SCC(=O)c2cc(C)n(CC3CCCO3)c2C)nc2ccccc21 (stereo not given) | 0.2 | 1.6 | 75.8* | 1 | -9.4
CC/C(CC(C)(C)c1ccccc1)=N\O | 0.2 | 25.0 | 78.6* | 0.8 | -5.0
Cc1cc(C(C)(C)C)ccc1OCCn1ccnc1 | 0 | 94.1* | 98.5* | 0.1 | -3.2
CCCn1cnc2c(c1=O)c1nc3ccccc3nc1n2Cc1ccccc1OC | 0.9 | 12.9 | 9.0 | 0.9 | 0.6
O=C1c2ccccc2C(=O)N1CCCc1nc(-c2ccncc2)no1 | 0.6 | 43.4 | 41.2 | 0.6 | -2.5
CCOc1ccccc1C1C(C#N)=C(N)Oc2cc(C)n(C)c(=O)c21 (stereo not given) | 1 | -3.2 | 3.7 | 1 | -9.5
CC1CN(C(=O)CCc2ccccc2)C(C)CN1C(=O)CCc1ccccc1 (stereo not given) | 1.1 | -13.6 | -6.8 | 1.1 | 3.9
CCCCNC(=O)CCNS(=O)(=O)c1ccc(Br)cc1 | 0.8 | -166.3 | 19.0 | 2.7* | -1.7
CC(=O)c1c(C)n(-c2ccccc2)c2ccc(O)cc12 | 0.2 | 49.0 | 82.5* | 0.5 | -4.8
CCOC(=O)C1CCN(S(=O)(=O)c2cccc(-c3csc(C)n3)c2)CC1 | 0.6 | 45.5 | 40.1 | 0.5 | -4.6
CN1Cc2c(N3CCOCC3)nc(SCc3ccccc3)c(C#N)c2CC1(C)C | 0.6 | 90.7* | 40.6 | 0.1 | -2.6
COc1cc(OC)c(Cl)cc1N | 0.8 | 21.6 | 24.0 | 0.8 | /
COC(=O)c1cc(Br)c(=O)n(-c2ccc(OC)cc2)c1 | 0.4 | 12.1 | 55.4* | 0.9 | -5.3
O=c1ccn(-c2cccc(C(F)(F)F)c2)nc1-c1ccn(-c2ccccc2)n1 | 0.6 | 80.2* | 36.0 | 0.2 | -0.7
CCC(C)n1cnc2c(c1=O)c1nc3ccccc3nc1n2Cc1ccccc1OC (stereo not given) | 0.8 | 68.9* | 21.5 | 0.3 | 1.6
CCOc1ccc(N(CC(=O)Nc2ccc(OC)cc2)S(=O)(=O)c2c(C)noc2C)cc1 | 0.9 | 7.9 | 6.6 | 0.9 | -5.8
CCOC(=O)Cn1nnnc1C(CC)N(Cc1ccccc1)Cc1cc2cc(C)ccc2[nH]c1=O (stereo not given) | 0.4 | 54.4* | 58.3* | 0.5 | -6.6
COc1ccc(CNC(=O)CS(=O)Cc2nc(-c3ccccc3C)oc2C)cc1 (stereo not given) | 0.1 | 75.1* | 91.0* | 0.2 | 2.4
COc1ccc(NC(=O)CN2CCN(S(=O)(=O)c3ccc(Cl)cc3)CC2)cc1 | 0.2 | 21.7 | 81.1* | 0.8 | 0.7
CC1CN(C(=O)CCN2C(=O)c3ccccc3C2=O)CC(C)O1 (stereo not given) | / | / | / | / | -4.1
Cc1ccc(-c2csc3ncnc(SCC(=O)Nc4nnc(C)s4)c23)cc1 | 1.2 | -2.2 | -17.0 | 1 | 4.2
COc1ccc(OC)c(C2NC(=O)c3sc(=S)n(-c4ccccc4)c3N2)c1 (stereo not given) | 0.4 | 61.6* | 56.6* | 0.4 | -1.6
CNc1ccccc1-n1ccc(-c2ccccc2)n1 | 0.3 | 29.0 | 71.7* | 0.7 | -2.0
O=C(CCNC(=O)Cn1cnc2ccccc2c1=O)NCCC1=CCCCC1 | 0.8 | 25.6 | 22.0 | 0.7 | /
O=C1CCCc2c1cc(C(=O)NCCCN1CCOCC1)c(=O)n2-c1ccc(Cl)cc1 | 0.9 | 3.6 | 7.5 | 1 | -3.0
CC(C)(C)NS(=O)(=O)c1ccc(CCC(=O)Nc2ccc3c(c2)OCO3)cc1 | 0.4 | 94.3* | 58.0* | 0.1 | 4.6
Cc1ccc(CSc2nnc(-c3ccc4c(c3)OCO4)o2)cc1 | 0.9 | 15.4 | 12.7 | 0.8 | -6.6
O=C(Nc1ccccc1-c1nnc(SCc2ccccc2Cl)o1)c1ccccc1 | 0.9 | 55.0* | 5.0 | 0.4 | 3.9

Screening results deposited in PubChem BioAssay by several laboratories.
